Data: PubChem BioAssay (NCATS)
Records with an inconclusive call do not appear. Entries that show only a call come without a potency. The source made the active and inactive calls. Calls follow the shape of the dose curve; as a rule, active = well fitted curve in the direction sought with a large enough effect; inconclusive = small, poorly fitted or top-dose-only effect, or another doubt; inactive = no such curve, though single readings can be large; an effect the other way counts as inactive or inconclusive.

How the values were obtained:
[1] = qHTS of pediatric cancer cell lines to identify multiple opportunities for drug repurposing: Primary screen for DAOY cells (AID 1347090); also: nearly all actives have a fitted effect of over 55% in size; also: potency is read from the fitted curve at half-maximal effect
Outline: (§1)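 Cell viability, CellTiter-Glo luminescence; 500-1,000 cells/well, 8- or 11-point titration, 48 h compound exposure at 37 degrees C, 5% CO2. Controls: DMSO neutral, bortezomib 2.3 µM final as positive.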

[2] = qHTS of pediatric cancer cell lines to identify multiple opportunities for drug repurposing: Primary screen for A673 cells (AID 1347092); also: nearly all actives have a fitted effect of over 45% in size; also: potency is read from the fitted curve at half-maximal effect
Outline: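 Titration-based qHTS on A673 cells: MIPE compounds spanned 11 points (0.78 nM to 46 µM final), NPC compounds 8 points (0.59 nM to 46 µM final). Viability after 48 h was measured by ATP luminescence.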

[3] = qHTS of pediatric cancer cell lines to identify multiple opportunities for drug repurposing: Primary screen for NB-EBc1 cells (AID 1347095); also: potency is read from the fitted curve at half-maximal effect
Outline: (§2)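 Cells plated at 500-1,000/well in growth medium, compounds added after 5 h. MIPE tested at 11 points (from 0.78 nM), NPC at 8 points (from 0.59 nM). CellTiter-Glo luminescence after 48 h; concentration-response curves from primary screen.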

[4] = qHTS of pediatric cancer cell lines to identify multiple opportunities for drug repurposing: Primary screen for U-2 OS cells (AID 1347096); also: nearly all actives have a fitted effect of over 50% in size
Outline: (§3)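 Cells (500-1,000/well) rested 5 h, then received compounds for 48 h; metabolically active cells were measured by CellTiter-Glo luminescence. Final concentrations spanned up to 46 µM (MIPE, 11-point) or 0.59 nM-46 µM (NPC, 8-point) in primary screens, 11-point in follow-ups.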

[5] = qHTS of pediatric cancer cell lines to identify multiple opportunities for drug repurposing: Primary screen for Saos-2 cells (AID 1347097); also: nearly all actives have a fitted effect of over 40% in size; also: potency is read from the fitted curve at half-maximal effect
Outline: as §2

[6] = qHTS of pediatric cancer cell lines to identify multiple opportunities for drug repurposing: Primary screen for SK-N-SH cells (AID 1347098); also: nearly all actives have a fitted effect of over 65% in size; also: potency is read from the fitted curve at half-maximal effect
Outline: as §3

[7] = qHTS of pediatric cancer cell lines to identify multiple opportunities for drug repurposing: Primary screen for NB1643 cells (AID 1347099); also: nearly all actives have a fitted effect of over 50% in size; also: potency is read from the fitted curve at half-maximal effect
Outline: as §2

[8] = qHTS of pediatric cancer cell lines to identify multiple opportunities for drug repurposing: Primary screen for SK-N-MC cells (AID 1347093); also: potency is read from the fitted curve at half-maximal effect
Outline: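 Metabolically active cells were quantified by ATP-dependent luminescence (CellTiter-Glo, 15 min at room temperature) following 48 h treatment. Cells had been plated at 500-1,000 per well and settled for 5 h beforehand.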

[9] = qHTS of pediatric cancer cell lines to identify multiple opportunities for drug repurposing: Primary screen for BT-37 cells (AID 1347094); also: potency is read from the fitted curve at half-maximal effect
Outline: as §2

[10] = qHTS of pediatric cancer cell lines to identify multiple opportunities for drug repurposing: Primary screen for SJ-GBM2 cells (AID 1347091); also: potency is read from the fitted curve at half-maximal effect
Outline: as §1

Row | SMILES | Potency [1] | Potency [2] | Potency [3] | Potency [4] | Potency [5] | Potency [6] | Potency [7] | Potency [8] | Potency [9] | Potency [10]
1 | CCCCN(CCCC)CC(O)c1cc(Cl)cc2c1-c1ccc(Cl)cc1C2=Cc1ccc(Cl)cc1 (stereo not drawn) | inactive | inactive | inactive | inactive | inactive | inactive | inactive |  |  | 
2 | COc1cc(F)c(C(C)C)cc1-c1ccc(C(F)(F)F)cc1CN1C(=O)O[C@H](c2cc(C(F)(F)F)cc(C(F)(F)F)c2)[C@@H]1C | inactive | inactive | 14.8 µM (active) | inactive | inactive |  |  | inactive |  | 
3 | Cc1cc(NC(=O)Nc2ccc(N(C)C)cc2)c2cc(F)cc(F)c2n1 | inactive | inactive |  | inactive |  | inactive | inactive | inactive | inactive | 
4 | COc1nccc(-c2c(-c3ccc(F)cc3)ncn2C2CCC(O)CC2)n1 (stereo not drawn) | inactive | inactive | inactive | inactive |  | inactive | inactive | inactive |  | 
5 | NC1(C(=O)N[C@@H](CCO)c2ccc(Cl)cc2)CCN(c2ncnc3[nH]ccc23)CC1 | 14.8 µM (active) | 18.7 µM (active) | 5.26 µM (active) |  | 5.9 µM (active) | 30.4 µM (active) | 1.87 µM (active) | 0.372 µM (active) |  | 
6 | CC(C)(O)CC(=O)NCCn1ccc2ncnc(Nc3ccc(Oc4cccc(C(F)(F)F)c4)c(Cl)c3)c21 | 0.469 µM (active) | 0.372 µM (active) |  | inactive |  | 1.21 µM (active) |  | 0.743 µM (active) | 24.3 µM (active) | 
7 | CN(C)c1ccc(-c2nc3ncc(Cl)c(N4CCN(CC(=O)Nc5nccs5)CC4)c3[nH]2)cc1 | inactive |  | 2.35 µM (active) |  | 14.8 µM (active) |  |  |  |  | 14.8 µM (active)
8 | Cc1cc(OCCCS(C)(=O)=O)cc(C)c1-c1cccc(COc2ccc3c(c2)OC[C@H]3CC(=O)O)c1 | 18.7 µM (active) |  |  | inactive | 33.2 µM (active) | inactive |  |  |  | 26.4 µM (active)
9 | CN1C(=O)C[C@H](C(=O)N[C@@H](Cc2cnc[nH]2)C(=O)N2CCC[C@@H]2C(N)=O)NC1=O | inactive |  |  | inactive | inactive | inactive |  |  | 24.3 µM (active) | inactive
10 | CN(C)c1ccccc1CN1CCCN(Cc2ccccc2N(C)C)C1c1ccncc1 | inactive | 18.7 µM (active) | 20.9 µM (active) |  |  |  |  | 26.4 µM (active) |  | 
11 | c1ccc(CNc2nc(N3CCOc4ccccc43)nc3c2CCCC3)cc1 | inactive |  |  | inactive |  |  | 23.5 µM (active) |  |  | 23.5 µM (active)
12 | CCC(=O)OCC(=O)[C@@]1(OC(=O)CC)[C@@H](C)C[C@@H]2[C@H]3CCC4=CC(=O)C=C[C@]4(C)[C@@]3(F)[C@@H](O)C[C@@]21C | 1.18 µM (active) | 1.87 µM (active) | inactive |  | 0.187 µM (active) |  |  | 0.0372 µM (active) |  | 
13 | CCCC1OC2C[C@@H]3[C@H]4CCC5=CC(=O)C=C[C@]5(C)[C@H]4C(O)C[C@]3(C)[C@]2(C(=O)CO)O1 (stereo partly drawn) | inactive | inactive |  |  |  |  | 20.9 µM (active) | 20.9 µM (active) |  | 
14 | CN[C@@H](C)[C@H]1[C@H](O)C[C@@]2(C)[C@@H]3CC[C@H]4C(C)(C)[C@@H](NC)CC[C@@]45C[C@@]35CC[C@]12C | inactive |  | inactive | inactive | inactive |  | inactive |  |  | inactive
15 | C[C@@H]1CCO[C@H]2Cn3cc(C(=O)NCc4ccc(F)cc4F)c(=O)c(O)c3C(=O)N12 | inactive | inactive |  |  |  | inactive |  | inactive |  | 
16 | COC(=O)[C@H](c1ccccc1Cl)N1CCc2sccc2C1 | inactive |  | inactive | inactive |  |  | 20.9 µM (active) |  |  | inactive
17 | CC1CCN(c2cc(N3CCN(C)CC3)ccc2NC(=O)c2cc(C#N)c[nH]2)CC1 | inactive | inactive |  |  |  | 21.5 µM (active) | inactive | inactive | inactive | 
18 | O=C(O)c1nc(=O)[nH]c(=O)[nH]1 | inactive | inactive | inactive | inactive | inactive | inactive |  | inactive |  | 
19 | NC(=O)c1ccc(N(C(N)=O)c2c(F)cccc2F)nc1-c1ccc(F)cc1F | 14.8 µM (active) |  | inactive |  | inactive |  | inactive |  |  | inactive
20 | COc1ccc2cc1Oc1ccc(cc1)C[C@H]1c3cc(c(OC)cc3CCN1C)Oc1c(OC)c(OC)cc3c1[C@H](C2)N(C)CC3 | 18.7 µM (active) | 23.5 µM (active) |  | inactive | 29.6 µM (active) |  |  | 23.5 µM (active) |  | 
21 | O=C(CCCN1CCN(c2ccc(F)cc2)CC1)NC1c2ccccc2CSc2ccccc21 (stereo not drawn) | 14.8 µM (active) | 11.8 µM (active) |  |  |  |  |  | 20.9 µM (active) |  | 
22 | CC1CNc2c(cccc2S(=O)(=O)N[C@@H](CCCN=C(N)N)C(=O)N2CC[C@@H](C)C[C@@H]2C(=O)O)C1 (stereo partly drawn) |  | 5.9 µM (active) | 6.62 µM (active) | inactive |  | 8.57 µM (active) | 5.26 µM (active) | 6.62 µM (active) | 10.9 µM (active) | 18.7 µM (active)
23 | CCC[C@H](N[C@@H](C)C(=O)N1[C@@H]2CCCC[C@H]2C[C@H]1C(=O)O)C(=O)OCC | inactive |  |  | inactive |  |  | inactive | 3.32 µM (active) |  | 
24 | CC(C)[C@H](O)C(=O)N[C@@H](C)C(=O)N[C@@H]1C(=O)N(C)CCc2ccccc21 |  | 23.5 µM (active) | inactive | inactive |  | inactive | 20.9 µM (active) | 18.7 µM (active) | inactive | inactive
